Results published in paper PMC4552634, “A New Set of Chemical Starting Points with Plasmodium falciparum Transmission-Blocking Potential for Antimalarial Drug Discovery” (PLoS ONE, 2015).
Like-named read-outs stand apart in the source and are kept apart here. Among all 13,000 compounds or so, about 3,200 (25%) showed an effect of 50% or more. The list shows a part of the results.

Tested on: P. falciparum stage V gametocytes
Parameters: BacTiter-Glo ATP luminescence viability of purified stage V gametocytes in 384-well plates, per cent inhibition versus DMSO
Settings: 48 h, 5 µM, inhibitor

Structure (SMILES) | % Inhibition [%] | % Inhibition (% Inhibition) [%]
COc1ccc2nc(/C=C/c3cccc4ccc(C)nc34)[nH]c2c1 [TCMDC-138821] | -26.73 | –
CC(CN(C)C)C(=O)Nc1ccc(-c2ccc(-c3nc4ccccc4[nH]3)s2)cc1 (stereo not drawn) [TCMDC-137100] | 21.36 | –
CC[C@H]1CN2CC[C@H]1C[C@@H]2[C@H](O)c1ccnc2ccc(O)cc12 [TCMDC-132025] | 31.63 | –
CCNC(=O)Nc1ccc(N(C)c2ccnc(NC3CC3)n2)cc1 [TCMDC-138763] | 40.84 | –
O=S(=O)(NCCN1CCCC1)c1ccc(-c2cccc(CNCCc3cccs3)c2)s1 [TCMDC-132376] | 19.55 | –
CCc1ccc(NC(=O)c2ccc(CN3CCCN(Cc4cccc(Cl)c4)CC3)cc2)cc1 [TCMDC-136438] | -4.503 | –
CN(C)CCN1CCN(Cc2ccc(-c3cccc(-c4nc5ccccc5[nH]4)c3)cc2)CC1 [TCMDC-133795] | 73.83 | –
COc1ccc(NC(=O)/C=C/c2ccccc2Cl)cc1OCCN1CCN(c2ccncc2)CC1 [TCMDC-140732] | 4.813 | –
OC(CNC1CCCCCCC1)c1ccc(Cl)c(Cl)c1 (stereo not shown) [TCMDC-141991] | -9.212 | –
CC(C)NCc1cccc(-c2ccc(NS(=O)(=O)c3cccc4cccnc34)cc2)c1 [TCMDC-136480] | 43.51 | –
Cc1ccc2c(NN=Cc3ccc(N(C)C)cc3)cc(C)nc2c1 [TCMDC-142076] | -47.79 | –
O=C(Nc1ccc(S(=O)(=O)N2CCCC2)cc1)c1cc(-c2cccnc2)nc2ccc(Cl)cc12 [TCMDC-124359] | -22.21 | –
Oc1cccc(-c2nc3cc(C4=NC5CCCCC5N4)ccc3[nH]2)c1 (stereo not shown) [TCMDC-138108] | – | -4.911
CCNc1cc(C(=O)N[C@@H](Cc2ccccc2)[C@H](O)CN[C@@H]2CCc3ccccc32)cc(N2CCCC2=O)c1 [TCMDC-132414] | 21.82 | –
CC(=O)N1CCC(C(=O)Nc2ccc(-c3cccc(-c4nc5c(C)cccc5[nH]4)c3)cc2)CC1 [TCMDC-132167] | -9.717 | –
COc1cc2nccc(Nc3cc(C)cc(O)c3)c2cc1OC.Cl [TCMDC-138196] | -1.594 | –
N#Cc1cccc(Nc2nccc(NCC(O)c3cccc(C(F)(F)F)c3)n2)c1 (stereo not shown) [TCMDC-136580] | -40.58 | –
NCC1CCCN1Cc1cccc(-c2cccc(-c3nc4ccc(F)cc4[nH]3)c2)c1 (stereo not shown) [TCMDC-133001] | 98.63 | –
CC1(C)N=C(N)N=C(N)N1OCCCc1cccc(C(F)(F)F)c1 [TCMDC-131651] | -2.569 | –
CN(Cc1cccc(O)c1)C1CCN(c2cc(NC(=O)c3ccc(F)cc3)ccn2)CC1 [TCMDC-134965] | -26.89 | –
CN(C)Cc1ccc(-c2ccc3c(Nc4ccc(Oc5ccccc5)cc4)ccnc3c2)o1 [TCMDC-138401] | -9.57 | –
COc1cc(NC(=O)c2sc(-c3ccc(Cl)cc3)cc2NC(=O)N2CCCC2)ccc1OCCN1CCCC1 [TCMDC-135404] | 71.79 | –
NCCc1cccc(-c2cnc3[nH]cc(-c4ccc(C(=O)O)cc4)c3c2)c1.O=C(O)C(F)(F)F [TCMDC-136363] | -2.826 | –

Structure (SMILES) | % Inhibition [%] | % Inhibition (% Inhibition) [%]
O=C(Cc1cccc(Cl)c1)N1CCc2cc3nccc(N4CCN5CCC[C@H]5C4)c3cc21 [TCMDC-140038] | 0.313 | –
Nc1nccc2ccc(-c3ccncc3)cc12 [TCMDC-138929] | 32.25 | –
Oc1ccc(CCNc2nc(NCc3ccccc3-c3ccc(C(F)(F)F)cc3)nc(N3CCNCC3)n2)cc1 [TCMDC-138323] | -0.8501 | –
O=C(/C=C/c1ccc(Cl)c(Cl)c1)N1CCC(CCCN2CCC(c3c[nH]c4ccccc34)CC2)CC1 [TCMDC-139795] | 25.74 | –
O=C(CC1CCCC1)Nc1ccc2c(c1)CCC2 [TCMDC-124327] | 8.334 | –
Cc1ccccc1Oc1nc2ccccc2nc1SCC(=O)NC(C)C [TCMDC-124733] | -10.37 | –
Cc1[nH]c(C)c(-c2cc3ccccc3o2)c(=O)c1Cl [TCMDC-135948] | 11.96 | –
O=C(C=Cc1ccc(-c2ccccc2)cc1)N1CCC(CCN2CCC(c3c[nH]c4ccccc34)CC2)CC1 [TCMDC-139941] | 105.7 | –
O=C(COc1ccc(C(=O)c2ccccc2)cc1)Nc1nccs1 [TCMDC-124432] | -13.79 | –
CC(C)CCN(Cc1cncn1Cc1ccccc1F)C(=O)c1cncc(-c2ccccc2)c1 [TCMDC-132470] | 20.84 | –
O=C(N[C@@H](Cc1ccccc1)C(=O)NCCN1CCCCC1)c1ccc(O)c(-c2cccc(C(F)(F)F)c2)c1 [TCMDC-140816] | 36.65 | –
Cc1[nH]c2ccccc2c1C1=CCN(CCCCC2(C)C(=O)Nc3cccc(F)c32)CC1 (stereo not drawn) [TCMDC-140942] | 52.59 | –
Cn1nccc1C(=O)NCCNCc1cccc(-c2ccc(-c3nc4cc(C(F)(F)F)ccc4[nH]3)cc2)c1.O=C(O)C(F)(F)F [TCMDC-133014] | -13.72 | –
COc1ccc(-c2cccc(NC(=O)c3ccc(Cl)cc3)c2)cc1CNC(C)C [TCMDC-132603] | 87.48 | –
CCN1CCC(N(Cc2ccc(-c3ccc(C(F)(F)F)cc3)o2)C(=O)Cn2c(CCc3cccc(F)c3F)nc(=O)c3ccccc32)CC1 [TCMDC-141281] | 92.96 | –
CCO[C@H]1CN[C@H](C#Cc2cc3c(Nc4ccc(OCc5cccc(F)c5)c(Cl)c4)ncnc3s2)C1 [TCMDC-135170] | 22.02 | –
CCn1c(Sc2ccc(C#N)c([N+](=O)[O-])c2)nnc1-c1ccc(OC)cc1 [TCMDC-135602] | 29.96 | –
N#Cc1ccc(N2CCN(Cc3ccc(-c4cccc(-c5nc6ccccc6[nH]5)c4)cc3)CC2)nc1.O=C(O)C(F)(F)F [TCMDC-133918] | 6.117 | –
CC(C)CNC(=S)N1CCCN(c2nc3ccc(Cl)cc3s2)CC1 [TCMDC-139465] | 24.85 | –
O=C(O)CCCN1CCCC(=C(c2ccccc2)c2ccccc2)C1 [TCMDC-141969] | -38.14 | –
Cc1cc(C)c(NC(=O)NC2CCN(CCCCCNC(=O)/C=C/c3ccc(Cl)c(Cl)c3)CC2)c(C)c1 [TCMDC-135717] | -32.07 | –
CN(C)CCOc1ccc(-c2cc(-c3ccc(Cl)c(O)c3)c(-c3ccncc3)[nH]2)cc1 [TCMDC-141255] | -84.18 | –
COc1cc(-c2cc(-c3ccc(OCCN(C)C)cc3)[nH]c2-c2ccncc2)ccc1Cl [TCMDC-141251] | -2.677 | –

Structure (SMILES) | % Inhibition [%] | % Inhibition (% Inhibition) [%]
COc1ccc(NC(=O)[C@H](Cc2ccccc2)Nc2cc(C)nc(NCCc3ccc(F)cc3)n2)cc1 [TCMDC-134786] | 103.7 | –
CCCC(CNCc1cccc(SC(F)(F)F)c1)CNc1cc(=O)c2ccccc2[nH]1 (stereo not shown) [TCMDC-139431] | 19.28 | –
Cc1nc2ccc([N+](=O)[O-])cc2c(=O)n1OCc1ccccc1 [TCMDC-131598] | 18.76 | –
COC(=O)c1ccc(CC(C)NCC(O)c2cccc(C(F)(F)F)c2)c(Cl)c1 (stereo not drawn) [TCMDC-131468] | 4.686 | –
O=C(Nc1cccc(C(F)(F)F)c1)c1cc([N+](=O)[O-])cc2cn[nH]c12 [TCMDC-125395] | 7.696 | –
CCCCN(CCCC)CCCCNc1c2ccc(Cl)cc2nc2ccc(OC)cc12 [TCMDC-137460] | 99.56 | –
CC(C)NCc1cccc(-c2cccc(NC(=O)c3cccc(Cl)c3)c2)c1 [TCMDC-132658] | 93.91 | –
Cc1[nH]c(C)c(-c2ccc(Nc3ccc(C(F)(F)F)cn3)cc2)c(=O)c1Br [TCMDC-135546] | 74.1 | –
CN(C)CCOc1cc(NC(=O)Nc2ccc(-c3ccncc3)c(C(F)(F)F)c2)ccc1Cl [TCMDC-139224] | -31.22 | –
CC(C)Nc1nc(NC2CCCCC2)nc(N2CCCCCCC2)n1 [TCMDC-139688] | -95.56 | –
N#Cc1ccc(CN2CCC(Oc3ccc(NC(=O)c4ccsc4)cc3Cl)C2)cc1 (stereo not drawn) [TCMDC-133961] | 27.45 | –
O=C(NCCN1CCCC1)c1ccc(-c2ccc(-c3nc4ccccc4[nH]3)s2)cc1 [TCMDC-132314] | 24.13 | –
CN(C)Cc1cccc(-c2ccc(NC(=O)c3ccc4c(=O)n(CCN5CCCCC5)cnc4c3)cc2)c1 [TCMDC-132362] | 105.2 | –
CC(C)C(=O)ONC1=NC(C)(C)N(OCCCOc2cc(Cl)c(Cl)cc2Cl)C(NOC(=O)C(C)C)=N1 [TCMDC-131788] | -4.555 | –
c1ccc2cc3c(NCCN4CCOCC4)ccnc3cc2c1 [TCMDC-125814] | -3.95 | –
COc1ccc(CC(=O)NC(CCCN2CCC3(CC2)OCc2ccccc23)c2ccc(Cl)c(Cl)c2)cc1 (stereo not drawn) [TCMDC-141898] | -52.62 | –
Oc1ccc(CCNCCCCCCNCCc2ccc(Br)cc2)cc1O [TCMDC-131263] | 95.59 | –
Cc1nc(-c2cccc(Nc3nccc(NCC(O)c4cccc(F)c4)n3)c2)cs1 (stereo not drawn) [TCMDC-136571] | -23.01 | –
Cn1nccc1C(=O)NCCNCc1ccc(-c2cccc(-c3nc4ccccc4[nH]3)c2)cc1.O=C(O)C(F)(F)F [TCMDC-132562] | -0.1444 | –
CC1(C)N=C(N)N=C(N)C1c1ccc(Cl)cc1 (stereo not shown) [TCMDC-137610] | 17.18 | –
COc1cc(C(=O)Nc2ccc(-c3nc4ccccc4[nH]3)cc2)cc(OC)c1OC [TCMDC-125796] | 51.37 | –
